Results as given in PubChem BioAssay (NCATS).
Records with an inconclusive call do not appear. The source made the active and inactive calls. Calls come from the whole dose curve; as a rule, active = well fitted inhibition curve with a large enough effect; inconclusive = small, poorly fitted or top-dose-only effect; inactive = flat fitted curve, though single readings scatter.

test: P-glycoprotein substrates identified in KB-8-5-11 adenocarcinoma cell line, qHTS therapeutic library screen (AID 1346987); settings: KB-8-5-11 (P-gp overexpressing) viability, CellTiter-Glo, 72 h; series mostly up to 44.5 µM; activity change, negative = cytotoxicity: at the top concentration; note: nearly all actives have a fitted effect of over 65% in size
Summary of the method: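 Compounds are pinned in dose-response onto KB-8-5-11 cells (500 cells/well, colchicine-free medium) and left 72 h at 37 degree C. CellTiter-Glo luminescence then yields AC50 values.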
% is set by controls: 0 for no effect and ±100 for the full control effect; potency is the fitted concentration of half-maximal effect.

Structure (SMILES)	outcome	activity change, negative = cytotoxicity	Potency
CC(C)(O)C(=O)N1CCN(c2ccc(C(F)(F)F)c(C3=C(c4c[nH]c5ccccc45)C(=O)NC3=O)c2)CC1	inactive	–	–
COC(=O)C(Cc1ccc(OCCn2c(=O)sc3cc(C(=O)c4ccccc4)ccc32)cc1)C(=O)OC	inactive	–	–
C[C@]12CC[C@@H]3c4ccc(OS(=O)(=O)O)cc4CC[C@H]3[C@@H]1CCC2=O	–	-5.84% (inactive)	–
CC(=O)O[C@@]12CO[C@@H]1C[C@H](O)[C@@]1(C)C(=O)[C@H](O)C3=C(C)[C@@H](OC(=O)[C@H](O)[C@@H](NC(=O)OC(C)(C)C)c4ccccc4)C[C@@](O)([C@@H](OC(=O)c4ccccc4)C12)C3(C)C (some centres undefined)	–	–	0.126 µM (active)
C=C(NC(=O)C(=C)NC(=O)c1csc(C2=NC3c4csc(n4)C4NC(=O)c5csc(n5)C(C(C)(O)C(C)O)NC(=O)C5CSC(=N5)/C(=C/C)NC(=O)C(C(C)O)NC(=O)c5csc(n5)C3(CC2)NC(=O)C(C)NC(=O)C(=C)NC(=O)C(C)NC(=O)C(C(C)CC)NC2C=Cc3c(C(C)O)cc(nc3C2O)C(=O)OC4C)n1)C(N)=O (centres undefined)	–	-3.39% (inactive)	–
Nc1ncnc2c1nc(Cl)n2C1OC2COP(=O)(O)OC2C1O (centres undefined)	–	–	1.46 µM (active)
CC(=O)O[C@@H]1[C@H](O[C@@H]2O[C@@H](CO)[C@H](O)[C@H]2O)[C@@H](O[C@@H]2O[C@@H](C)[C@H](O[C@@H]3OC[C@@H](O)[C@H](O)[C@H]3O)[C@@H](O)[C@H]2O)[C@H](OC(=O)[C@]23CCC(C)(C)C[C@H]2C2=CCC4[C@@]5(C)CC[C@H](O[C@@H]6O[C@H](C(=O)O)[C@@H](O)[C@H](O)[C@H]6O[C@@H]6O[C@H](CO)[C@H](O)[C@H](O)[C@H]6O)[C@@](C)(C=O)C5CC[C@@]4(C)[C@]2(C)C[C@H]3O)O[C@@H]1C (some centres undefined)	inactive [at 9.29 µM]	–	–
CN(C(=O)CO)c1c(I)c(C(=O)NCC(O)CO)c(I)c(C(=O)NCC(O)CO)c1I (centres undefined)	–	-17.8% (inactive)	–
CN=C(NC)NCc1ccccc1	–	13% (inactive)	–
CCCCCCCCCCCCCCCC(=O)OC[C@@H](COP(=O)([O-])OCC[N+](C)(C)C)OC(=O)CCCCCCCCCCCCCCC	–	14.5% (inactive)	–
C=C1/C(=C/C=C2\CCC[C@@]3(C)C2CCC3[C@H](C)/C=C/[C@@H](O)C2CC2)C[C@@H](O)C[C@@H]1O (some centres undefined)	–	-13.4% (inactive)	–
CCO[C@H]1CN(C2CCC(O)(c3ccc4c(c3)OCO4)CC2)C[C@@H]1NC(=O)CNC(=O)c1cccc(C(F)(F)F)c1 (some centres undefined)	–	-4% (inactive)	–
CC(C)(C)[C@H](NC(=O)c1ccc(N)c(Cl)c1)C(=O)N1CCC[C@H]1C(=O)N[C@H](C#N)CC(=O)O	–	9.42% (inactive)	–
CCn1c(-c2nonc2N)nc2c(C#CCO)ncc(OCCCN)c21	inactive	–	–
Cc1ccc(-c2ncccn2)c(C(=O)N2C[C@H](COc3ccc(F)cn3)CC[C@H]2C)c1	–	-20.4% (inactive)	–
CCCCCCOC(=O)/N=C(\N)c1ccc(NCc2nc3cc(C(=O)N(CCC(=O)OCC)c4ccccn4)ccc3n2C)cc1	–	-16.8% (inactive)	–
Cc1cc(NC(=O)NCCN2CCC(O)(Cc3ccccc3)CC2)c2ccccc2n1	inactive	–	–
NS(=O)(=O)c1ccc(N2CCN(CC[C@@H]3OCCc4ccccc43)CC2)cc1	–	-11.5% (inactive)	–
CC(=O)OC1CC(C)(C(=O)O)CC2C3=CC(=O)C4C5(C)CCC(OC6OC(C(=O)O)C(O)C(O)C6OC6OC(C(=O)O)C(O)C(O)C6O)C(C)(C)C5CCC4(C)C3(C)CCC12C (centres undefined)	–	0.92% [at 9.29 µM] (inactive)	–
C/C=C(\C)C(=O)OC1C(C)C2(O)C(C=C(CO)CC3(O)C(=O)C(C)=CC32)C2C(C)(C)C12OC(C)=O (centres undefined)	–	-36.3% [at 17.3 µM] (inactive)	–

Structure (SMILES)	outcome	activity change, negative = cytotoxicity	Potency
O=C(c1ccccc1)c1c(O)cc(O)cc1O[C@@H]1O[C@H](CO)[C@@H](O)[C@H](O)[C@H]1O	–	-6.93% (inactive)	–
Clc1ncoc1-c1c[nH]c2ccccc12	–	-2.16% (inactive)	–
Cn1c(SCC(=O)N2CCC[C@H]2C(=O)Nc2ccccc2-c2ccccc2)nc2ccccc21	–	-13.6% (inactive)	–
CCCN(CC)C(CC)C(=O)Nc1c(C)cccc1C (centres undefined)	–	-3.33% (inactive)	–
COC(=O)C1=COC(O[C@@H]2O[C@H](CO[C@@H]3O[C@H](COC(=O)/C=C\c4ccc(O)cc4)[C@@H](O)[C@H](O)[C@H]3O)[C@@H](O)[C@H](O)[C@H]2O)C2C(CO)=CCC12 (some centres undefined)	–	3.67% [at 17.3 µM] (inactive)	–
O=C(Nc1ccc(C(O)(C(F)(F)F)C(F)(F)F)cc1)c1ccc(C(F)(F)F)cc1	–	–	18.4 µM (active)
CC[C@H]1CN(c2nc(N)c(C(N)=O)nc2Cl)CCN1C1CCN(Cc2ccc(Cl)cc2)CC1	–	-25.6% (inactive)	–
COc1ccc([C@H]2Cc3cccc(O)c3C(=O)O2)cc1OC	–	-10.2% (inactive)	–
C=C(C(=O)OC[C@H]1O[C@@H](OC(=O)/C=C/c2ccccc2)[C@H](O)[C@@H](O)[C@@H]1O)C(O)CO (some centres undefined)	–	-5.33% [at 17.3 µM] (inactive)	–
COc1cc(C(=O)NC(=S)Nc2cccc(NC(=O)c3ccccc3)c2)cc(OC)c1OC	–	-3.28% (inactive)	–
O=C(NCC1CCN(Cc2cccc(Cl)c2)CC1)[C@@H]1CCCN(c2ncnc3c2nc2n3CCCC2)C1	–	-5.04% (inactive)	–
Cc1cn(CCN2CCN(c3ccccc3-c3cc(C#N)cc(C(=O)NCCCN4CCCC4)c3)CC2)c2ccccc12	–	–	18.4 µM (active)
O=C(Nc1cccc(C(F)(F)F)c1)Nc1ccc(Br)cc1-c1nn[nH]n1	–	-10.6% (inactive)	–
NC(N)=NC(=O)c1cnn(-c2cccc3ncccc23)c1C1CC1	–	-0.957% (inactive)	–
CCCN1CCC=C(c2cc(-c3ccc(C)cc3)no2)C1	–	-4.34% (inactive)	–
O=c1cc(NCCCN[C@@H]2CCOc3c(Br)cc(Br)cc32)[nH]c2ccsc12	–	-12.4% (inactive)	–
CCC1C(=O)N(C)c2cnc(Nc3ccc(C(=O)NC4CCN(C)CC4)cc3OC)nc2N1C1CCCC1 (centres undefined)	–	–	0.231 µM (active)
CCC(C)CC(=O)OC1C(=O)C(CO)=CC(O)C1C(C)C (centres undefined)	–	–	7.31 µM (active)
COc1cc(N2CCOCC2)ccc1NC(=O)c1csc(-c2cccnc2)n1	–	–	11.6 µM (active)
